Experimental data from PubChem BioAssay (Tox21).
Several values for one entry are separate records, joined by “and”; a condition that tells them apart may be missing. Identical values can stand only once. Results filed as inconclusive are left out. Entries that show only a call come without a potency. Where a structure was tested more than once in an assay, its records may differ in their call. Activity calls are given as the source filed them. Unless noted, calls follow the shape of the dose curve; as a rule, active = well fitted curve in the direction sought with a large enough effect in the repeat runs; inconclusive = weak or mixed curves; inactive = no such curve, though single readings can be large; an effect the other way counts as inactive or inconclusive.

Experiments:
[1] = qHTS assay to identify small molecule agonists of the peroxisome proliferator-activated receptor delta (PPARd) signaling pathway - cell viability counter screen (AID 743211); also: nearly all actives have a fitted effect of over 55% in size; also: potency is read from the fitted curve at half-maximal effect
Outline: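 Multiplexed format: after the 2 h room-temperature LiveBLAzer B/G FRET step, CellTiter-Glo was added to the same wells. Luminescence after 30 min gave cell viability; compound exposure was 17 h at 37C.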

[2] = qHTS assay to identify small molecule antagonists of the peroxisome proliferator-activated receptor delta (PPARd) signaling pathway - cell viability counter screen (AID 743213); also: nearly all actives have a fitted effect of over 50% in size; also: potency is read from the fitted curve at half-maximal effect
Outline: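 HEK293H PPARd UAS-bla cells, 5 h pre-incubation, compound + L165041 300 nM final, 17 h 37 C; B/G FRET substrate 2 h RT; then CellTiter-Glo 30 min RT, luminescence.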

[3] = qHTS assay to identify small molecule agonists of the farnesoid-X-receptor (FXR) signaling pathway - cell viability counter screen (AID 743218); also: nearly all actives have a fitted effect of over 45% in size; also: potency is read from the fitted curve at half-maximal effect
Outline: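 Viability of FXR-bla HEK 293T cells is measured by ATP-based CellTiter-Glo luminescence following 16 h compound treatment at 37 C and a prior 2 h room-temperature beta-lactamase substrate step.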

[4] = qHTS assay to identify small molecule antagonists of the farnesoid-X-receptor (FXR) signaling pathway - cell viability counter screen (AID 743221; active = well fitted cell-killing curve with a large enough effect in the repeat runs, not every such curve was filed as active; also: nearly all actives have a fitted effect of over 50% in size; also: potency is read from the fitted curve at half-maximal effect)
Outline: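 CellTiter-Glo, 30 min RT, luminescence; same wells as the LiveBLAzer FRET read. Cells: FXR-UAS-bla HEK 293T. Treatment: compound with chenodeoxycholic acid 50 uM final, 16 h at 37 C.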

[5] = target: Vitamin D3 receptor (Homo sapiens) (UniProt P11473); experiment: qHTS assay to identify small molecule agonists of the vitamin D receptor (VDR) signaling pathway (AID 743222; calls by dose curve)
Sequence of Vitamin D3 receptor (Homo sapiens) (P11473 whole entry, looked up): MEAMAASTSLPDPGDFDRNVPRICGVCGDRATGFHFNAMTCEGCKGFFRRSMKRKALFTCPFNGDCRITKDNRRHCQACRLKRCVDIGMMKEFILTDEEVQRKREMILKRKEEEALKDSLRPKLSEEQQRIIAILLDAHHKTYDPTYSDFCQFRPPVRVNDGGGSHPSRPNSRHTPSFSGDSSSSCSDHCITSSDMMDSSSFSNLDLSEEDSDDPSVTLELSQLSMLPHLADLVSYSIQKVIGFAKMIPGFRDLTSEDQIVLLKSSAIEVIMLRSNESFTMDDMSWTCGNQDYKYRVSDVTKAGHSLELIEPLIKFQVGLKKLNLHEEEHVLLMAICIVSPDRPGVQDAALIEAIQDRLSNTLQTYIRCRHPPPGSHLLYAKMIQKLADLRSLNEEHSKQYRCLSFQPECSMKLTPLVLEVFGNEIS
Outline: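 Fluorescence from cleaved LiveBLAzer B/G FRET substrate served as readout. VDR-bla cells had been treated 16 h at 37C with test compounds in DMSO, following a 4 h settling period, and substrate was loaded for 2 h at RT.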

[6] = target: Vitamin D3 receptor (Homo sapiens) (UniProt P11473); experiment: qHTS assay to identify small molecule antagonists of the vitamin D receptor (VDR) signaling pathway (AID 743223; active = well fitted inhibition curve with a large enough effect in the signal ratio in the repeat runs, not every such curve was filed as active; the % refers to the signal ratio)
Outline: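 After VDR-bla cells are plated and left 4 h at 37C, DMSO-dissolved compounds and 3 nM (final) calcitriol agonist are added. Incubation continues 16 h at 37C; FRET beta-lactamase substrate then develops 2 h at room temperature.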

[7] = target: Peroxisome proliferator-activated receptor delta (Homo sapiens) (UniProt Q03181); experiment: qHTS assay to identify small molecule agonists of the peroxisome proliferator-activated receptor delta (PPARd) signaling pathway (AID 743212; calls by dose curve)
Sequence of Peroxisome proliferator-activated receptor delta (Homo sapiens) (Q03181 whole entry, looked up): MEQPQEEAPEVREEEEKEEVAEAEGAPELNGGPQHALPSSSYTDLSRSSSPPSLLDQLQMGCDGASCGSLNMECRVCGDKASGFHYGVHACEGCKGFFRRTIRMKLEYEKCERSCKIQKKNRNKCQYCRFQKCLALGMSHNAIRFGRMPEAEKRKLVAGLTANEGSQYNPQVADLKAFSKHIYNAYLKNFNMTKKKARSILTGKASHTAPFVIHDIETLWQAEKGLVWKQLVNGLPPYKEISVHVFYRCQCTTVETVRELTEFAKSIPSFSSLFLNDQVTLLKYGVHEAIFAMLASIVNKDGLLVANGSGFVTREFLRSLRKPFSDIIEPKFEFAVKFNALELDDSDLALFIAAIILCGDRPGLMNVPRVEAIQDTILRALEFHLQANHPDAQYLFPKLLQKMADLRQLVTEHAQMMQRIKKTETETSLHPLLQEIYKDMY
Outline: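 Tox21 library screened in GeneBLAzer PPARd UAS-bla HEK293H cells. After compound treatment at 37 C, a FRET-based beta-lactamase substrate was applied for 2 h and fluorescence recorded.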

[8] = target: Peroxisome proliferator-activated receptor delta (Homo sapiens) (UniProt Q03181); experiment: qHTS assay to identify small molecule antagonists of the peroxisome proliferator-activated receptor delta (PPARd) signaling pathway (AID 743215; active = well fitted inhibition curve with a large enough effect in the signal ratio in the repeat runs, not every such curve was filed as active; the % refers to the signal ratio;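 also: cells stimulated with agonist L165041 at 300 nM final during compound exposure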; also: potency is read from the fitted curve at half-maximal effect)
Outline: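 Plated HEK293H PPARd-bla cells rested 5 h at 37 C and 5% CO2. Compound, then agonist L165041 at 300 nM final, was added; 17 h at 37 C followed. Substrate loading, 2 h room temperature, fluorescence measured.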

[9] = target: Bile acid receptor (Homo sapiens) (UniProt Q96RI1); experiment: qHTS assay to identify small molecule antagonists of the farnesoid-X-receptor (FXR) signaling pathway (AID 743217; active = well fitted inhibition curve with a large enough effect in the signal ratio in the repeat runs, not every such curve was filed as active; the % refers to the signal ratio)
Sequence of Bile acid receptor (Homo sapiens) (Q96RI1 whole entry, looked up): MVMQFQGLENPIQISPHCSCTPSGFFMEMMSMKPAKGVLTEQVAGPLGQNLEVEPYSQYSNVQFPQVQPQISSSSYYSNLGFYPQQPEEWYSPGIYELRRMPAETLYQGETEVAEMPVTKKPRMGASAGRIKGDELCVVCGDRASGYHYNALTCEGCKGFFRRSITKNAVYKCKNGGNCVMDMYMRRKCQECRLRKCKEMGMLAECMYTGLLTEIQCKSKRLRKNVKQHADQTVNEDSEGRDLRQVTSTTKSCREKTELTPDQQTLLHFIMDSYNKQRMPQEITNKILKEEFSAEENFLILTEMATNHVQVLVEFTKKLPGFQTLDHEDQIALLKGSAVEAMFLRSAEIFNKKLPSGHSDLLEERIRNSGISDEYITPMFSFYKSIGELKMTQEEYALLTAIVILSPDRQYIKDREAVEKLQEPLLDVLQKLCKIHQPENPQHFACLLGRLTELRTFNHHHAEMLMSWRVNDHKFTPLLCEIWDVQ
Outline: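 Screen of the Tox21 10K library in quantitative HTS format using FXR-UAS-bla HEK 293T reporter cells. Agonist chenodeoxycholic acid, 50 uM final, added with compounds; 16 h incubation at 37 °C; beta-lactamase FRET fluorescence measured.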

[10] = target: Bile acid receptor (Homo sapiens) (UniProt Q96RI1); experiment: qHTS assay to identify small molecule agonists of the farnesoid-X-receptor (FXR) signaling pathway (AID 743220; active = well fitted activation curve with a large enough effect in the signal ratio in the repeat runs, not every such curve was filed as active; the % refers to the signal ratio; also: potency is read from the fitted curve at half-maximal effect)
Outline: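 FXR-UAS-bla HEK 293T cells carrying a UAS-driven beta-lactamase reporter were plated for 5 h at 37C/5% CO2, then exposed to DMSO-dissolved Tox21 10K compounds for 16 h at 37C. A LiveBLAzer B/G FRET substrate was loaded for 2 h at room temperature before fluorescence reading.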

Structure (SMILES): O=C(O[C@@H]1Cc2c(O)cc(O)cc2O[C@@H]1c1cc(O)c(O)c(O)c1)c1cc(O)c(O)c(O)c1
- Potency [1]: inactive
- Potency [2]: inactive
- Potency [3]: inactive
- Potency [4]: inactive
- Potency [5]: inactive
- Potency [6]: inactive

Structure (SMILES): Cc1cc(C2(c3cc(C)c(O)cc3C)OS(=O)(=O)c3ccccc32)c(C)cc1O
- Potency [1]: inactive
- Potency [2]: inactive
- Potency [3]: inactive
- Potency [4]: inactive

Structure (SMILES): CC(C)(C)NCC(O)c1cc(O)cc(O)c1 (stereo unspecified)
- Potency [1]: inactive
- Potency [2]: inactive
- Potency [4]: inactive

Structure (SMILES): CC(C(O)c1ccc(O)cc1)N1CCC(Cc2ccccc2)CC1 (stereo unspecified)
- Potency [1]: inactive
- Potency [2]: inactive
- Potency [3]: inactive
- Potency [4]: inactive

Structure (SMILES): CNCCC(Oc1ccc(C(F)(F)F)cc1)c1ccccc1 (stereo unspecified)
- Potency [1]: 27.2 µM (active) and 29.8 µM (active)
- Potency [2]: 17.2 µM (active) and 21.1 µM (active)
- Potency [4]: 48.4 µM (active)
- Potency [5]: inactive

Structure (SMILES): NC(N)=NC(=O)Cc1c(Cl)cccc1Cl
- Potency [7]: inactive
- Potency [2]: inactive
- Potency [8]: inactive
- Potency [4]: inactive
- Potency [5]: inactive
- Potency [6]: inactive

Structure (SMILES): O=C(O)Cn1cnnn1
- Potency [7]: inactive
- Potency [2]: inactive
- Potency [8]: inactive
- Potency [9]: inactive
- Potency [3]: inactive
- Potency [10]: inactive
- Potency [4]: inactive
- Potency [5]: inactive
- Potency [6]: inactive

Structure (SMILES): c1cc(C(c2ccc(OCC3CO3)cc2)C(c2ccc(OCC3CO3)cc2)c2ccc(OCC3CO3)cc2)ccc1OCC1CO1 (stereo unspecified)
- Potency [1]: inactive
- Potency [2]: inactive
- Potency [4]: inactive

Structure (SMILES): O=C1NCC2(CCN(CCc3ccccc3)CC2)O1
- Potency [1]: inactive
- Potency [2]: inactive
- Potency [3]: inactive
- Potency [4]: inactive

Structure (SMILES): CCCN[C@H]1CCc2nc(N)sc2C1
- Potency [1]: inactive
- Potency [2]: inactive
- Potency [3]: inactive
- Potency [4]: inactive
- Potency [5]: inactive
- Potency [6]: inactive

Structure (SMILES): O=C(Nc1ccccc1SSc1ccccc1NC(=O)c1ccccc1)c1ccccc1
- Potency [1]: 19.6 µM (active) and 12.3 µM (active)
- Potency [2]: 12.4 µM (active) and 11 µM (active)
- Potency [3]: inactive
- Potency [4]: inactive

Structure (SMILES): CCC(CO)(CO)COCC(CC)(CO)CO
- Potency [1]: inactive
- Potency [2]: inactive
- Potency [3]: inactive
- Potency [4]: inactive
- Potency [5]: inactive
- Potency [6]: inactive

Structure (SMILES): CCN(CC)c1ccc2c(C)cc(=O)oc2c1
- Potency [1]: inactive
- Potency [2]: inactive
- Potency [3]: inactive
- Potency [4]: inactive

Structure (SMILES): CC(C)CCOCc1ccccc1
- Potency [1]: inactive
- Potency [2]: inactive
- Potency [3]: inactive
- Potency [4]: inactive
- Potency [5]: inactive
- Potency [6]: inactive

Structure (SMILES): O=C(Oc1ccccc1)c1ccccc1O
- Potency [1]: inactive
- Potency [2]: inactive
- Potency [3]: inactive
- Potency [4]: inactive

Structure (SMILES): CCCCCC(=O)O[C@]1(C(C)=O)CC[C@H]2[C@@H]3CCC4=CC(=O)CC[C@]4(C)[C@H]3CC[C@@]21C
- Potency [1]: 48.6 µM (active) and 29.8 µM (active)
- Potency [3]: 43.4 µM (active)

Structure (SMILES): Oc1c(Cl)cc(Cl)c(Cl)c1Cc1c(O)c(Cl)cc(Cl)c1Cl
- Potency [1]: 27.5 µM (active) and 13.3 µM (active)
- Potency [2]: 38.8 µM (active) and 24.5 µM (active)
- Potency [3]: 21.8 µM (active) and 24.5 µM (active)
- Potency [10]: inactive
- Potency [4]: 48.9 µM (active)

Structure (SMILES): NCCO
- Potency [1]: inactive
- Potency [2]: inactive
- Potency [3]: inactive
- Potency [4]: inactive

Structure (SMILES): CC(C)(C)c1ccccc1
- Potency [1]: inactive
- Potency [2]: inactive
- Potency [4]: inactive
- Potency [5]: inactive

Structure (SMILES): N[C@@H]1CONC1=O
- Potency [2]: inactive
- Potency [9]: inactive
- Potency [3]: inactive
- Potency [10]: inactive
- Potency [4]: inactive
- Potency [5]: inactive
- Potency [6]: inactive

Structure (SMILES): CN(C)c1ccc(C(=C2C=CC(=[N+](C)C)C=C2)c2ccccc2)cc1
- Potency [1]: 347 nM (active) and 1.33 µM (active)
- Potency [2]: 490 nM (active) and 3.35 µM (active)
- Potency [4]: 617 nM (active) and 1.5 µM (active)

Structure (SMILES): Oc1c(Cl)cc(Cl)cc1Sc1cc(Cl)cc(Cl)c1O
- Potency [7]: inactive
- Potency [2]: 49.1 µM (active) and 19.5 µM (active)
- Potency [8]: 21.9 µM (active) and 17.4 µM (active) and inactive
- Potency [10]: inactive
- Potency [4]: 27.6 µM (active)
- Potency [5]: inactive

Structure (SMILES): O=C(O)c1cc(Cl)cc(Cl)c1
- Potency [7]: inactive
- Potency [2]: inactive
- Potency [8]: inactive
- Potency [4]: inactive

Structure (SMILES): CC(C)(C)NC(=O)[C@@H]1CN(Cc2cccnc2)CCN1C[C@@H](O)C[C@@H](Cc1ccccc1)C(=O)N[C@H]1c2ccccc2C[C@H]1O
- Potency [1]: inactive
- Potency [2]: inactive
- Potency [3]: inactive
- Potency [4]: inactive
- Potency [5]: inactive
- Potency [6]: inactive

Structure (SMILES): CCCCC/C=C/CC1CC(=O)OC1=O (stereo unspecified)
- Potency [1]: inactive
- Potency [2]: inactive
- Potency [4]: inactive
- Potency [5]: inactive
- Potency [6]: inactive

Structure (SMILES): Nc1ccc(O)cc1
- Potency [1]: inactive
- Potency [9]: inactive
- Potency [10]: 20.3 µM (active) and inactive
- Potency [4]: inactive
- Potency [6]: inactive

Structure (SMILES): Cc1c(O)cccc1C(=O)N[C@@H](CSc1ccccc1)[C@H](O)CN1C[C@H]2CCCC[C@H]2C[C@H]1C(=O)NC(C)(C)C
- Potency [1]: 7.56 µM (active) and 18.8 µM (active)
- Potency [2]: 15.1 µM (active) and 23.7 µM (active)
- Potency [10]: inactive
- Potency [4]: 19 µM (active) and 26.6 µM (active)

Structure (SMILES): Nc1ccc2cc3ccccc3cc2c1
- Potency [1]: inactive
- Potency [2]: inactive
- Potency [3]: inactive
- Potency [4]: inactive

Structure (SMILES): CCCCCCCCCCCCCCCCCl
- Potency [1]: inactive
- Potency [2]: inactive
- Potency [3]: inactive
- Potency [4]: inactive
- Potency [5]: inactive
- Potency [6]: inactive

Structure (SMILES): CC(N)=O
- Potency [2]: inactive
- Potency [3]: inactive
- Potency [4]: inactive
